Our source for the growth values is PubChem BioAssay (NCI).

About 83,000 compounds went through this panel and 20% of them were active in at least one assay; those are over-represented in the sample as a whole.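 Plates (96-well) were seeded with cells, treated with compound at one concentration, and incubated for 48 hours before percent growth was determined.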 A number with no mark means an inactive call. Activity calls are given as the source filed them. Rule for the calls: active = growth percent below 10; inactive = the rest.

What all share (test): NCI-60 one-dose screen, 48 h (100 = growth as untreated, 0 = no growth, -100 = all killed)
Holding throughout (conditions): 10 µM unless noted

Assay [1] relates to DU-145 prostate.
Assay [2] relates to K-562 leukemia.
Assay [3] concerns MALME-3M melanoma.
In assay [4] the test system is MDA-MB-231 breast.
For assay [5], the system named is RXF 393 renal.
For assay [6], the system named is SF-268 CNS.
Assay [7] has as its system SF-539 CNS.
Assay [8] relates to UACC-257 melanoma.
Assay [9] relates to M14 melanoma.
Assay [10] deals with HCT-15 colon.
In assay [11] the test system is HT29 colon.
Assay [12] concerns SNB-75 CNS.
For assay [13], the system named is U251 CNS.
For assay [14], the system named is PC-3 prostate.
The test system of assay [15] is UACC-62 melanoma.
The test system of assay [16] is LOX IMVI melanoma.
For assay [17], the system named is SF-295 CNS.
The test system of assay [18] is SNB-19 CNS.
In assay [19] the test system is SK-MEL-5 melanoma.
For assay [20], the system named is SK-MEL-28 melanoma.

Take `COc1ccc(/C=C\c2cc(OC)c(OC)c(OC)c2)cc1OCC(=O)Nc1ccc2nc(C)sc2c1`: the growth in assay [1] was 64.6%; in assay [2] it was 18.4%; in assay [3], 42.2%; in assay [4], 37.1%; in [5] it was 70.3%; in assay [6], 52.1%. Besides, the growth was 57.1% in assay [7]; 58.5% in assay [8]; 25.9% in assay [9]; 28.3% in assay [10]; 29.2% in assay [11]; 26.9% in assay [12]. In addition, the growth in [13] is 38.3%; in assay [14] it was 23.4%; in assay [15], 11.9%; in assay [16], 49.6%.

With `COc1ccc(C(=O)COc2cccc(/C=C3\CSc4ccccc4C3=O)c2)cc1`, the growth in assay [1] is 102%; in [2], -73.4% (active); in assay [3] it was -67.2% (active); in assay [4], 76.6%; in assay [5] it was -39.6% (active); in assay [6], 51.7%. Also, the growth was 38% in assay [17]; 62.5% in assay [7]; -35.8% (active) in [8]; -26.3% (active) in assay [9]; -54.1% (active) in [10]; 91.6% in [12]. The growth is 63.6% in assay [18]; -86.7% (active) in assay [13]; -75.8% (active) in assay [19]; -72% (active) in assay [15]; -100% (active) in assay [16]; -62.3% (active) in [20].

Take `CN1CCN(c2ccc(Nc3c4ccccc4nc4ccccc34)cc2)CC1`: the growth in [1] was 111%; in [2], 105%; in assay [3], 103%; in [4], 105%; in [5] it was 110%; in [6], 107%. Besides, the growth is 99.6% in assay [7]; 103% in [8]; 113% in assay [9]; 99.3% in assay [10]; 103% in [11]; 96.8% in assay [12]. Besides, the growth in assay [18] was 107%; in [13], 99.8%; in assay [19] it was 102%; in [15], 109%; in [16], 105%; in [20], 109%.

Regarding `CCCCCCN(CCCCCC)C(=N)c1ccnc2ccccc12`, the growth in [1] was 85.1%; in assay [2], 16.8%; in assay [3], 76.2%; in assay [4], 58.1%; in assay [5], 70.3%; in assay [6], 83.8%. For the same compound, the growth is 79.7% in assay [7]; 69.9% in assay [8]; 18.9% in [9]; 65.9% in assay [10]; 8.96% (active) in assay [11]; 57.6% in [12]. Also, the growth in assay [18] is 84.1%; in assay [13], 63.9%; in assay [14], 58.3%; in [15] it was 81.3%; in assay [16], 30%; in assay [20] it was 88.4%.

Take `COc1cc2c(cc1-c1c(C)noc1C)ncc1nc(C3CCOCC3)n([C@H](C)COC(F)F)c12`: the growth in assay [1] was 69.2%; in assay [2] it was 30.5%; in assay [3], 71.7%; in assay [4], 46.3%; in assay [5], 54.8%; in [6] it was 65.5%. Further, the growth in [17] was 49.7%; in assay [7], 33.6%; in [8] it was 31.8%; in assay [9], 46.2%; in assay [10] it was 22.8%; in assay [12], 29.9%. The growth in [13] was 51.8%; in assay [14], 34.3%; in assay [15] it was 17.8%; in assay [16], 12.6%; in assay [20] it was 55.8%.

Regarding `CCN(CC)c1ccc(-c2cc(-c3cc(OC)c(OC)c(OC)c3)nc(N3CCOCC3)c2C#N)cc1`, the growth is 38.8% in [1]; 1.69% (active) in assay [2]; -12.6% (active) in assay [3]; -10.9% (active) in [4]; -9.31% (active) in [5]; 39.6% in [6]. Further, the growth in assay [17] is -54.6% (active); in assay [7], 35.6%; in assay [8] it was -23.5% (active); in assay [9] it was -53.9% (active); in assay [10], 10.7%; in assay [12], 29.8%. Moreover, the growth is 79% in assay [18]; 36.7% in assay [13]; -83.3% (active) in assay [19]; -58% (active) in assay [15]; -77.3% (active) in assay [16]; 21.8% in assay [20].

As for `O=c1cc(CSc2nnc(-c3ccc(F)cc3)o2)c2ccc3ccccc3c2o1`, the growth in assay [1] is 107%; in assay [2], 93.9%; in assay [3], 107%; in assay [4] it was 87.2%; in [5] it was 107%; in assay [6], 96.4%. For the same compound, the growth in assay [17] was 89.5%; in [7], 98.1%; in assay [8], 103%; in assay [9] it was 103%; in [10], 98.4%; in [12] it was 98.3%. Also, the growth was 101% in [18]; 102% in [13]; 92.5% in [14]; 93.5% in assay [15]; 87.7% in [16]; 110% in assay [20].

Take `CCOc1cc2c(cc1OCC)C(c1cc(OC)c(O)cc1Cl)NCC2` (stereo not drawn): the growth in assay [1] is 110%; in assay [2], 53.3%; in assay [3] it was 55.2%; in [4], 88.6%; in [5], 85.1%; in assay [6] it was 100%. Also, the growth in assay [7] is 101%; in [8], 99.2%; in [9] it was 80.2%; in assay [10], 86.9%; in [11], 56.9%; in assay [12], 82.2%. Moreover, the growth in assay [18] was 103%; in assay [19], 88.6%; in assay [15], 99.8%; in assay [16], 89.6%; in assay [20], 99.9%.

Turning to `O=S(=O)(Nc1ccc(OC(F)F)cc1)c1ccc(-c2cnc(C3CC3)o2)cc1`, the growth is 90.5% in assay [1]; 19.8% in [2]; 76.5% in assay [3]; 70.2% in assay [4]; 81.9% in assay [5]; 75.4% in assay [6]. The growth was 53.3% in [17]; 79.2% in [7]; 75% in assay [8]; 50.9% in [9]; 38.4% in assay [10]; 42.7% in assay [12]. The growth in assay [18] was 75.8%; in [14], 67.6%; in assay [19], 57.7%; in assay [15], 44%; in assay [16], 72%; in assay [20], 85.3%.
